Out of some 340,000 compounds screened, about 8,500 (2.5%) were called active. The entries come from a sample that favours actives as a whole. Values without a mark were called inactive.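 How the source made its calls: active means melting temperature shift of at least 10% of the positive control shift, at one fixed dose; inactive means the rest.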

The source of these data is PubChem BioAssay AID1259313 (Sanford-Burnham Center for Chemical Genomics, 2017).

In this assay the test system is Glutamate receptor ionotropic, NMDA 3A (GRIN3A) ligand-binding domain. Nature of the assay: binders of NR3A ligand-binding domain, primary screen, biophysical, differential scanning fluorimetry, uHTS (AID 1259313). The settings on record: NR3A LBD differential scanning fluorimetry, at 25 µM, active compounds read high, 0% = protein alone, 100% = glycine-bound protein. (In general: In DSF a fluorescence change marks the thermal transition of the protein.)
Consider `CCOc1cnc(C(=O)NNC(=O)c2ccccc2Br)o1`, for which the Tm shift relative to glycine control was -1.85%.

Regarding `CNC(=S)N1CCC(NC(=O)C(Cc2ccc(F)cc2)NC(C)=O)CC1` (stereo not drawn), the Tm shift relative to glycine control is -1.22%.

Consider `CC(=O)C1=C(C)NC(C)=C(C(C)=O)C1c1cn(-c2ccccc2)nc1-c1cccs1`, for which the Tm shift relative to glycine control was -4.58%.

Turning to `CCCC(=O)Nc1nc2ccc(NC(=O)c3c(F)c(F)c(OC)c(F)c3F)cc2s1`, the Tm shift relative to glycine control is 17.1% (active).

Consider `CC1CN(S(=O)(=O)c2ccc(C(=O)Nc3sccc3C(N)=O)cc2)CC(C)O1` (stereo not drawn), for which the Tm shift relative to glycine control was -4.29%.

With `CC(Oc1ccc(-c2ccccc2)c(F)c1)c1ccn(S(=O)(=O)c2cccc3ccccc23)n1` (stereo not drawn), the Tm shift relative to glycine control is 1.41%.

On to `CCC1(CC)NC(=O)N(Cc2nc3ccccc3s2)C1=O`, for which the Tm shift relative to glycine control was -0.61%.

`CS(=O)(=O)Nc1cccc(-c2cn3ccccc3n2)c1`: the Tm shift relative to glycine control is -0.95%.

Take `O=C(NCCCN1CCOCC1)C1CCCN(S(=O)(=O)N2CCCCC2)C1` (stereo not drawn): the Tm shift relative to glycine control is -1.39%.

For `COc1cccc(CC2(CO)CCCN(CC3=Cc4cc(OC)ccc4OC3)C2)c1` (stereo not drawn), the Tm shift relative to glycine control was -4.46%.

Consider `CC1CC(C)CN(CC(=O)Nc2ccc(S(N)(=O)=O)cc2)C1` (stereo not drawn), for which the Tm shift relative to glycine control is 10% (active).

On to `O=C(CSc1nn(-c2ccc(F)cc2)c(=S)s1)NC1CCS(=O)(=O)C1` (stereo not drawn), for which the Tm shift relative to glycine control is -1.94%.

Take `CNc1nccc(-c2ccc(Cl)cc2)c1C#N`: the Tm shift relative to glycine control is -0.74%.

As for `COc1ccc2nc(/N=C(\N)NC(=O)Nc3ccccc3)nc(C)c2c1`, the Tm shift relative to glycine control was 29.4% (active).

For `CSc1cccc(NC(=O)CSc2ccccc2)c1`, the Tm shift relative to glycine control was -11.8%.

Regarding `CCCCCN(C(=O)NC(=O)Nc1ccccc1C)S(C)(=O)=O`, the Tm shift relative to glycine control is -1.26%.

Consider `COCCNC(=S)N/N=C/c1c(C)[nH]c2ccccc12`, for which the Tm shift relative to glycine control is -4.38%.

On to `COc1ccc(NS(=O)(=O)c2cc(NC(=O)CC(=O)c3ccc([N+](=O)[O-])cc3)ccc2C)cc1`, for which the Tm shift relative to glycine control is 24% (active).

For `Cc1cnc(CN(C)C(=O)C2CCC(=O)N(CCc3cccc(F)c3)C2)[nH]1` (stereo not drawn), the Tm shift relative to glycine control is -3.25%.

In the case of `O=C(O)CC/C(=N\NC(=O)c1ccc(F)cc1)c1ccc(Br)cc1`, the Tm shift relative to glycine control is -1.55%.

With `O=C(CSc1ccccc1)Nc1nnc(/C=C/c2ccccc2)s1`, the Tm shift relative to glycine control is -4.65%.

On to `COc1ccc(CCNC(=O)CCc2ccccc2O)cc1OC`, for which the Tm shift relative to glycine control was 19.5% (active).

Consider `COc1ccc(C(=O)Nc2cc(C)ccc2NC(=O)COc2ccccc2)cc1`, for which the Tm shift relative to glycine control is -0.91%.

Take `c1ccc(CN2CCC(N=C3NN=C(c4ccc5c(c4)OCCO5)CS3)CC2)cc1`: the Tm shift relative to glycine control is -2.04%.

For `Cc1cc(Cl)ccc1OCCCC(=O)Nc1cccc(-n2cnnn2)c1`, the Tm shift relative to glycine control was 4.11%.

For the compound `Cc1cc(NS(=O)(=O)c2ccc(NC(=O)c3cccnc3)cc2)nc(C)n1`, the Tm shift relative to glycine control was -0.7%.

`Cc1cccc(C(=O)Nc2ccc(C(=O)/C=C/c3cccs3)cc2)c1`: the Tm shift relative to glycine control is 29.2% (active).

On to `O=C(Nc1ccc(NC(=O)c2cccs2)cc1)c1ccc2ccccc2c1`, for which the Tm shift relative to glycine control was 25.1% (active).

For `CCCCn1c(N)c(N(CCOC)C(=O)c2cccc(OCc3ccccc3)c2)c(=O)[nH]c1=O`, the Tm shift relative to glycine control is 1.68%.

Regarding `COc1ccc2[nH]c(C(=O)Nc3ccccc3Cl)cc2c1`, the Tm shift relative to glycine control is 1.25%.

With `COc1cccc(NS(=O)(=O)c2ccc(-c3coc(C)n3)cc2)c1`, the Tm shift relative to glycine control was -0.18%.

Regarding `Cc1nn(-c2ccccc2)c2c1C(c1ccc(F)cc1)C(C#N)=C(N)O2` (stereo not drawn), the Tm shift relative to glycine control is -4.31%.

For `C[C@H](NC(=O)C1CC(=O)N(c2ccc3c(c2)OCCO3)C1)C(=O)N1CCC(C(=O)O)CC1` (stereo partly drawn), the Tm shift relative to glycine control is -0.91%.

For `COc1ccc(CCNC(=O)COC(=O)Cc2cc(OC)c(OC)c(OC)c2)cc1`, the Tm shift relative to glycine control is -0.75%.

Consider `Cc1ccccc1NC(=O)C(C)c1ccc(-c2ccccc2)c(F)c1` (stereo not drawn), for which the Tm shift relative to glycine control was -4.35%.

For the compound `Cc1ccc(-n2nc3c(=O)n(C(C)C(=O)NCc4ccc5c(c4)OCO5)nc(C)c3c2C)cc1` (stereo not drawn), the Tm shift relative to glycine control is 0%.

With `Cc1ccc(-c2cccc([C@H]3[C@@H]4C=CC[C@@H](C)[C@@H]4C(=O)N3Cc3ccccc3)c2)cc1`, the Tm shift relative to glycine control was 15.4% (active).

In the case of `NS(=O)(=O)c1ccc(Nc2nc(-c3ccccc3)cs2)cc1`, the Tm shift relative to glycine control was 15.5% (active).

As for `CCN(CC)C(=O)CSc1nnc(CNc2ccc(F)cc2)n1Cc1ccco1`, the Tm shift relative to glycine control is 1.69%.

In the case of `CCOc1ccccc1Nc1nnc(SCC(=O)NCC2CCCO2)s1` (stereo not drawn), the Tm shift relative to glycine control was 5.39%.

For the compound `COC(=O)c1sc(N)c(C(=O)OC)c1COC(=O)CNS(=O)(=O)c1ccc(C)cc1`, the Tm shift relative to glycine control was 13.2% (active).

For the compound `CC1CCCN(C(=O)Cn2c(=O)oc3cc(S(=O)(=O)N4CCCCC4C)ccc32)C1` (stereo not drawn), the Tm shift relative to glycine control was -0.87%.

In the case of `COc1ccc2nc(Nc3nc(-c4ccncc4)cs3)sc2c1`, the Tm shift relative to glycine control was 23.1% (active).

Regarding `Cc1ccc(Nc2nc(C)cc(C)c2C(N)=O)cc1`, the Tm shift relative to glycine control is -2.09%.

Regarding `COCc1nc2ccccc2n1Cc1ccccc1Br`, the Tm shift relative to glycine control was -1.6%.

In the case of `CC(C)(C)NC(=O)c1cc(NC(=O)c2ccco2)cc(NC(=O)c2ccco2)c1`, the Tm shift relative to glycine control is 1.37%.

For `CCCCN(CC)C(=O)C1CCCN(S(=O)(=O)c2cccc3nsnc23)C1` (stereo not drawn), the Tm shift relative to glycine control was -4.45%.

Consider `CCCn1c(=N)n(CC(=O)c2ccc(Cl)c(Cl)c2)c2ccccc21`, for which the Tm shift relative to glycine control was -6.05%.

On to `O=C(COc1ccc([N+](=O)[O-])cc1)Nc1cccc(C(=O)Nc2ccccc2C(=O)O)c1`, for which the Tm shift relative to glycine control is 10.6% (active).

With `CCN([C@H](CO)C(C)C)S(=O)(=O)c1ccccc1Br`, the Tm shift relative to glycine control is -1.23%.

`O=C(N/N=C/c1ccccn1)c1ccc(S(=O)(=O)N2CCCCCC2)cc1`: the Tm shift relative to glycine control is -1.75%.

Regarding `O=C(Nc1ccc(C(=O)N2CCOCC2)cc1)Nc1cccc(C(F)(F)F)c1`, the Tm shift relative to glycine control is -5.51%.

As for `Cc1cc(C)c(NC(=O)CN2C(=O)NC(Cc3ccccc3)C2=O)c(C)c1` (stereo not drawn), the Tm shift relative to glycine control was 0.16%.

With `CN(Cc1ccc(F)cc1Cl)S(=O)(=O)c1cccs1`, the Tm shift relative to glycine control is 1.26%.

In the case of `COc1cc(C(=O)Nn2c(CC(C)C)nc3ccccc3c2=O)cc(OC)c1OC`, the Tm shift relative to glycine control is -0.54%.

`Cc1ccc(S(=O)(=O)N2CCN(C(=O)c3cc(S(=O)(=O)N4CCOCC4)ccc3F)CC2)cc1`: the Tm shift relative to glycine control was -1.16%.

Regarding `CCCCCNC(=O)c1cccnc1SCC(=O)Nc1ccccc1OC`, the Tm shift relative to glycine control is 8.62%.

With `O=C(Nc1ccnn1C1CCN(C/C=C/c2ccc(F)cc2)CC1)C1CCCC1`, the Tm shift relative to glycine control was -2.33%.

Take `CCSc1nsc(NC(=O)Nc2cccc(C(C)=O)c2)n1`: the Tm shift relative to glycine control is 0.77%.

With `O=C(NCCCN1CCOCC1)c1cnn2c(-c3ccccc3)cc(-c3ccccc3)nc12`, the Tm shift relative to glycine control is -3.89%.

For `Nc1nonc1-n1nnc(C(=O)N/N=C\c2ccncc2)c1CN1CCCCC1`, the Tm shift relative to glycine control is 0.45%.

In the case of `COCCCNC(=O)CNC(=O)c1nn(-c2ccc(OC)cc2)c(=O)c2ccccc12`, the Tm shift relative to glycine control was -1.01%.

In the case of `O=C(COC(=O)c1ccc(F)cc1)Nc1ccc2c(c1)OCO2`, the Tm shift relative to glycine control was -2.46%.

Turning to `CC1(C)CC(=O)C=C(NCCCN2CCCC2=O)C1`, the Tm shift relative to glycine control is -0.27%.

As for `COc1cc(Cl)c(C)cc1NC(=O)[C@@H]1CCCN1C(=O)c1cccs1`, the Tm shift relative to glycine control was -1.61%.

Turning to `O=C(CCNC(=O)Cn1ccc2ccccc2c1=O)NCCC1=CCCCC1`, the Tm shift relative to glycine control is -1.72%.

`FC(F)(F)c1cccc(-c2cc3ccccc3nc2N2CCCC2)c1`: the Tm shift relative to glycine control was -0.24%.

Consider `CN1C(=O)C(CC(N)=O)N(NC(=O)c2ccc(Cl)cc2)C1=S` (stereo not drawn), for which the Tm shift relative to glycine control was -3.25%.

For the compound `Cc1cc(N2C(=O)c3ccc(C(=O)NCc4ccccc4)cc3C2=O)no1`, the Tm shift relative to glycine control is -0.54%.

As for `COc1ccc(C(C(O)C(=O)c2c[nH]c3ccccc23)N2CCN(c3ccccc3)CC2)cc1` (stereo not drawn), the Tm shift relative to glycine control is -1.26%.

Consider `O=C(CN1CCOCC1)N/N=C/c1ccc(-c2ccc(Br)cc2)o1`, for which the Tm shift relative to glycine control was -2.4%.

With `O=C(Cc1ccc(Cl)c(Cl)c1)Nc1ccc(SC(F)F)cc1`, the Tm shift relative to glycine control was 25.9% (active).

With `CC1CC1C(=O)OCC(=O)c1c(N)n(C)c(=O)n(C)c1=O` (stereo not drawn), the Tm shift relative to glycine control is -0.75%.

For `O=C(NCCC1CCCCN1S(=O)(=O)c1cccs1)C(=O)Nc1ccc(F)cc1F` (stereo not drawn), the Tm shift relative to glycine control was 1.11%.

On to `CC(C)CCNC(=O)C(C)N(C(=O)Cn1nnc(-c2ccc(F)cc2)n1)C1CCCC1` (stereo not drawn), for which the Tm shift relative to glycine control is 22.9% (active).

As for `Cc1cc(NC(=O)c2ccco2)c(=O)n(Cc2c(F)cccc2Cl)c1`, the Tm shift relative to glycine control was -1.84%.

Take `CC(C)NC(=O)NC(=O)CSc1nnc(-c2ccccc2F)n1N`: the Tm shift relative to glycine control is -0.64%.

Regarding `CCCCn1c(SCc2ncc(-c3ccccc3)o2)nc2cc(S(N)(=O)=O)ccc21`, the Tm shift relative to glycine control was -10.6%.

Consider `COc1ccc(CN(C)Cc2nc3cc(OC)c(OC)cc3c(=O)[nH]2)c(OC)c1`, for which the Tm shift relative to glycine control was -1.12%.

Consider `O=C1c2ccccc2NC(c2ccc(-c3cccc(Cl)c3)o2)N1O` (stereo not drawn), for which the Tm shift relative to glycine control was -0.47%.

Regarding `CCn1c(=S)sc2c(=O)n(CC(=O)Nc3cccc(Br)c3)c(C)nc21`, the Tm shift relative to glycine control was 19% (active).

For the compound `Cc1nn(Cc2ccc(Cl)cc2)c(Cl)c1/C=N/NC(=O)CNc1ccccc1F`, the Tm shift relative to glycine control is 16.1% (active).

For the compound `Cc1cc(NC(=O)c2cc3ccccc3o2)no1`, the Tm shift relative to glycine control is 2.81%.

On to `COc1ccccc1NC(=O)Nc1nnc(Cc2ccc(F)cc2)s1`, for which the Tm shift relative to glycine control was -6.85%.

Take `CC1CCCN(S(=O)(=O)c2ccc(N(C(=O)c3cnccn3)C(C(=O)NC3CCCCC3)c3cccs3)cc2)C1` (stereo not drawn): the Tm shift relative to glycine control was 1.68%.

For the compound `CCn1c(SCc2cccc(C(=O)O)c2)nnc1-c1ccc(Cl)cc1`, the Tm shift relative to glycine control is -0.55%.

Consider `FC(F)(F)c1ccc(-c2cccc3c2C2CC3CCN2Cc2ccccc2)cc1` (stereo not drawn), for which the Tm shift relative to glycine control was 0.87%.

As for `Cc1ccc(-n2c(C)cc(/C=N\NC(=O)CC(=O)NC(C)C)c2C)cc1`, the Tm shift relative to glycine control is -0.09%.
